# SARS PLP yeast = inhibitors of SARS-CoV papain-like protease in yeast; AID 485353; S. cerevisiae expressing SARS-CoV PLpro, growth rescue; 330,000 compounds, 0.19% hits; Potency, µM (titrated, usually from 32.9 µM), for the others: top-dose activity, positive = growth rescue, hits mostly activators; calls by dose curve; also: 0% is about no effect; nearly all actives have a fitted effect of over 55% in size
# Sm TGR inh = blocks Schistosoma mansoni thioredoxin glutathione reductase; Q962Y6; purified TGR, DTNB reduction, TNB absorbance 405 nm; Potency, µM (highest dose often 114 µM), without a hit: top-dose activity change, negative = inhibition, usual class: inhibitors; 360,000 compounds, 3% hits; active = well fitted inhibition curve with a large enough effect; also: % is scaled to controls: 0 for no effect and ±100 for the full control effect; nearly all actives have a fitted effect of over 60% in size
#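 First, TGR (20 nM dispensed) and NADPH were mixed with compound. Second, a 15 min room-temperature incubation followed. Third, further NADPH and then DTNB were added to start the reaction. Finally, TNB absorbance was monitored kinetically.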
# * hit, by the source's call; ? = inconclusive; . = not tested or not shown. An excerpt weighted towards active compounds, which were near 3% of everything screened. Potency is read from the fitted curve at half-maximal effect.
SMILES,SARS PLP yeast,Sm TGR inh
N#CC1=C(N)C2=CCCC[C@H]2[C@H](c2ccc(Br)cc2)C1(C#N)C#N,-4%,32µM*
O=C(NC1=C(Nc2ccc(Cl)cc2)C(=O)c2ccccc2C1=O)c1ccccc1,10%,6.3µM*
Cc1ccc(C(=O)c2oc3ccccc3c2NC(=O)c2cc(=O)c3cc(C)ccc3o2)cc1,.,1%
NC(Cc1c[nH]c2ccc(OCc3ccccc3)cc12)C(=O)O (centres undefined),-2%,11µM*
COc1cc(OC)c(NC(=O)CCn2cnc3onc(-c4ccc(F)cc4)c3c2=O)cc1Cl,.,-5%
O=C1CCCC(O)=C1C(C#Cc1ccccc1)C1=C(O)CCCC1=O,2%,3.2µM*
O=C1CC(SCc2nc3ccccc3[nH]2)C(=O)N1c1cccc(Cl)c1 (centres undefined),-39%,?
COc1ccccc1NC(=O)C1Cc2ccccc2CN1C(=O)c1ccco1 (centres undefined),-8%,32µM*
CN1CCC(OC(=O)COc2ccc(Br)cc2)CC1,0%,20µM*
C[N+]1=C(/C=C/Nc2ccccc2Cl)C(C)(C)c2ccccc21,-7%,-27%
O=C(Nc1cc(-c2nc3cc(Cl)ccc3o2)ccc1Cl)c1cccc2ccccc12,.,-114%
Cc1nn(C)c2c1c(C(F)(F)F)cc(=O)n2CC(=O)N1CCCCC1,.,0%
O=C(C1=C[C@@H](c2csc3ccccc23)C[C@@H](OCc2ccc(CO)cc2)O1)N1CCN(Cc2ccc3c(c2)OCO3)CC1,1%,-8%
CN(CC#CC(O)(c1ccccc1)c1ccccc1)C(C)(C)C,0%,0%
CCCOc1ccc(N2C(=O)CC(SC(=NC)Nc3ccc(F)cc3)C2=O)cc1 (centres undefined),4%,-16%
CCc1ccc(Sc2cc(C(=O)NCc3ccccc3OC)c3ccccc3n2)cc1,.,5%
CSC1=C(C#N)C(=O)NC(c2ccc(Cl)cc2)S1 (centres undefined),0%,10µM*
Cc1ccc(NC(=O)C2CCCN2S(=O)(=O)c2ccc3c(c2)CCCC(=O)N3)cc1C (centres undefined),.,-3%
O=C(NNC(=S)NC(=O)c1ccc(Br)cc1)c1ccc([N+](=O)[O-])cc1,-5%,100µM*
Cc1csc(=Nc2c(C)n(C)n(-c3ccccc3)c2=O)n1Cc1ccccc1,0%,2%
CCC(C(=O)NCc1ccco1)N(C(=O)CNS(=O)(=O)c1ccccc1)C1CCCCC1 (centres undefined),-12%,45µM*
CCN(CC)c1ccc(C2Nc3cccc4cccc(c34)N2)cc1,2%,-54%
COc1ccccc1NC(=O)Cn1c(SCC(=O)N(C)c2ccccc2)nc2ccccc21,.,1%

# Assay outcomes from PubChem.
